# The supplement of paper PMC8728848
# The entries come from a sample that favours the strongest signals as a whole.
# Assays:
# Test in all cases: glycan array binding signal (z-score within array); higher = stronger binding
# Settings in all cases: glycan notation: IUPAC condensed, linker removed
# [1] = molecular target: Fuc(a1-2)Gal(b1-3)GlcNAc(b1-2)Man(a1-3)[Fuc(a1-2)Gal(b1-3)GlcNAc(b1-2)Man(a1-6)]Man(b1-4)GlcNAc(b1-4)[Fuc(a1-6)]GlcNAc
# Method in brief: (§1)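 Arrays were curated from the Consortium for Functional Glycomics database, 3228 in total, and kept only where the protein sequence was available. Binding is expressed as a within-array Z-score. This score was averaged across arrays of the same protein sequence at different concentrations or buffers and across linkers, and negative values can be read as non-binding.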
# [2] = molecular target: Fuc(a1-2)Gal(b1-3)GlcNAc(b1-3)[Gal(b1-4)GlcNAc(b1-6)]Gal(b1-4)Glc
# Method in brief: as §1
# [3] = molecular target: Fuc(a1-2)[Gal(a1-3)]Gal(b1-4)GlcNAc(b1-3)[Fuc(a1-2)[Gal(a1-3)]Gal(b1-4)GlcNAc(b1-6)]GalNAc
# Method in brief: as §1
# [4] = molecular target: Fuc(a1-2)[GalNAc(a1-3)]Gal(b1-3)GlcNAc(b1-3)GalNAc
# Method in brief: as §1
# [5] = molecular target: Fuc(a1-2)[GalNAc(a1-3)]Gal(b1-4)GlcNAc(b1-3)Gal(b1-4)GlcNAc(b1-3)Gal(b1-4)GlcNAc
# Method in brief: as §1
# [6] = molecular target: Fuc(a1-3)[Gal(b1-4)]GlcNAc(b1-2)Man
# Method in brief: as §1
# Fuc(a1-4)GlcNAc = molecular target: Fuc(a1-4)GlcNAc
# Method in brief: as §1
# [7] = molecular target: Gal(a1-3)[Gal(a1-4)]Gal(b1-4)GlcNAc
# Method in brief: as §1
# Gal(a1-4)Gal(b1-4)GlcNAc = molecular target: Gal(a1-4)Gal(b1-4)GlcNAc
# Method in brief: as §1
# Gal(a1-6)Glc = molecular target: Gal(a1-6)Glc
# Method in brief: as §1
# Gal(b1-2)Gal = molecular target: Gal(b1-2)Gal
# Method in brief: as §1
# Gal(b1-3)GlcNAc = molecular target: Gal(b1-3)GlcNAc
# Method in brief: as §1
# [8] = molecular target: Gal(b1-3)GlcNAc(a1-3)Gal(b1-4)GlcNAc
# Method in brief: as §1
# Gal(b1-3)GlcNAc(b1-2)Man = molecular target: Gal(b1-3)GlcNAc(b1-2)Man
# Method in brief: as §1
# [9] = molecular target: Gal(b1-3)GlcNAc(b1-3)Gal(b1-4)Glc
# Method in brief: as §1
# [10] = molecular target: Gal(b1-3)GlcNAc(b1-3)GalNAc
# Method in brief: as §1
# [11] = molecular target: Gal(b1-4)GlcNAc(b1-2)[Gal(b1-4)GlcNAc(b1-6)]Man(a1-6)[GlcNAc(b1-4)][Gal(b1-4)GlcNAc(b1-2)Man(a1-3)]Man(b1-4)GlcNAc(b1-4)GlcNAc
# Method in brief: as §1
# [12] = molecular target: Gal(b1-4)GlcNAc(b1-3)Gal(b1-4)GlcNAc(b1-3)Gal(b1-4)GlcNAc(b1-2)Man(a1-3)[Gal(b1-4)GlcNAc(b1-3)Gal(b1-4)GlcNAc(b1-3)Gal(b1-4)GlcNAc(b1-2)Man(a1-6)]Man(b1-4)GlcNAc(b1-4)[Fuc(a1-6)]GlcNAc
# Method in brief: as §1
# [13] = molecular target: Gal(b1-4)GlcNAc(b1-3)Gal(b1-4)GlcNAc(b1-3)Gal(b1-4)GlcNAc(b1-3)Gal(b1-4)GlcNAc(b1-3)Gal(b1-4)GlcNAc(b1-2)[Gal(b1-4)GlcNAc(b1-3)Gal(b1-4)GlcNAc(b1-3)Gal(b1-4)GlcNAc(b1-3)Gal(b1-4)GlcNAc(b1-3)Gal(b1-4)GlcNAc(b1-6)]Man(a1-6)[Gal(b1-4)GlcNAc(b1-3)Gal(b1-4)GlcNAc(b1-3)Gal(b1-4)GlcNAc(b1-3)Gal(b1-4)GlcNAc(b1-3)Gal(b1-4)GlcNAc(b1-2)Man(a1-3)]Man(b1-4)GlcNAc(b1-4)[Fuc(a1-6)]GlcNAc
# Method in brief: as §1
# Gal3S(b1-3)GalNAc = molecular target: Gal3S(b1-3)GalNAc
# Method in brief: as §1
# Gal3S(b1-4)Glc = molecular target: Gal3S(b1-4)Glc
# Method in brief: as §1
# Gal3S4S(b1-4)GlcNAc = molecular target: Gal3S4S(b1-4)GlcNAc
# Method in brief: as §1
# GalNAc(a1-3)GalNAc = molecular target: GalNAc(a1-3)GalNAc
# Method in brief: as §1
# GalNAc(b1-4)GlcNAc = molecular target: GalNAc(b1-4)GlcNAc
# Method in brief: as §1
# [14] = molecular target: GalNAc(b1-4)GlcNAc(b1-2)Man(a1-3)[GalNAc(b1-4)GlcNAc(b1-2)Man(a1-6)]Man(b1-4)GlcNAc(b1-4)GlcNAc
# Method in brief: as §1
# GlcA(b1-3)GlcNAc = molecular target: GlcA(b1-3)GlcNAc
# Method in brief: as §1
# [15] = molecular target: GlcNAc(a1-4)Gal(b1-4)GlcNAc(b1-3)Gal(b1-4)Glc
# Method in brief: as §1
# [16] = molecular target: GlcNAc(b1-2)Man(a1-3)[GlcNAc(b1-4)][GlcNAc(b1-2)Man(a1-6)]Man(b1-4)GlcNAc(b1-4)[Fuc(a1-6)]GlcNAc
# Method in brief: as §1
# [17] = molecular target: GlcNAc(b1-2)[GlcNAc(b1-4)]Man(a1-3)[GlcNAc(b1-4)][GlcNAc(b1-2)Man(a1-6)]Man(b1-4)GlcNAc(b1-4)GlcNAc
# Method in brief: as §1
# [18] = molecular target: GlcNAc(b1-2)[GlcNAc(b1-4)]Man(a1-3)[GlcNAc(b1-4)][GlcNAc(b1-2)[GlcNAc(b1-6)]Man(a1-6)]Man(b1-4)GlcNAc(b1-4)GlcNAc
# Method in brief: as §1
# [19] = molecular target: GlcNAc(b1-3)Gal(b1-4)GlcNAc(b1-2)Man(a1-3)[GlcNAc(b1-3)Gal(b1-4)GlcNAc(b1-2)Man(a1-6)]Man(b1-4)GlcNAc(b1-4)[Fuc(a1-6)]GlcNAc
# Method in brief: as §1
# [20] = molecular target: GlcNAc(b1-3)Gal(b1-4)GlcNAc(b1-3)[GlcNAc(b1-3)Gal(b1-4)GlcNAc(b1-3)]GalNAc
# Method in brief: as §1
# GlcNAc(b1-3)Man = molecular target: GlcNAc(b1-3)Man
# Method in brief: as §1
# [21] = molecular target: GlcNAc(b1-4)GlcNAc(b1-4)GlcNAc(b1-4)GlcNAc(b1-4)GlcNAc
# Method in brief: as §1
# [22] = molecular target: Man(a1-2)Man(a1-2)Man(a1-3)Man
# Method in brief: as §1
# [23] = molecular target: Neu5Ac(a2-3)Gal(b1-3)GalNAc
# Method in brief: as §1
# Neu5Ac(a2-3)Gal(b1-4)Glc = molecular target: Neu5Ac(a2-3)Gal(b1-4)Glc
# Method in brief: as §1
# [24] = molecular target: Neu5Ac(a2-3)Gal(b1-4)GlcNAc(b1-3)Gal(b1-3)GlcNAc
# Method in brief: as §1
# [25] = molecular target: Neu5Ac(a2-3)Gal(b1-4)GlcNAc(b1-3)Gal(b1-4)GlcNAc(b1-3)GalNAc
# Method in brief: as §1
# [26] = molecular target: Neu5Ac(a2-3)Gal(b1-4)[Fuc(a1-3)]GlcNAc(b1-3)GalNAc
# Method in brief: as §1
# Neu5Ac(a2-3)GalNAc = molecular target: Neu5Ac(a2-3)GalNAc
# Method in brief: as §1
# Neu5Ac(a2-6)GalNAc = molecular target: Neu5Ac(a2-6)GalNAc
# Method in brief: as §1
# [27] = molecular target: Neu5Ac(a2-8)Neu5Ac(a2-3)[Gal(b1-3)GalNAc(b1-4)]Gal(b1-4)Glc
# Method in brief: as §1
# [28] = molecular target: Neu5Ac(a2-8)Neu5Gc(a2-3)Gal(b1-4)GlcNAc
# Method in brief: as §1
# [29] = molecular target: Neu5Gc(a2-3)Gal(b1-3)[Fuc(a1-4)]GlcNAc
# Method in brief: as §1
binder,measurement,setting,value
SP15308A-bot-339-19-339 (Bacteroides ovatus) (protein) ACNNEWEDEQYEQYISFKSPIPAGGEGVTDIYVRYKEDGKVTYRLPIVVSGSTTNTLDREVHIAVDKDTLETLNIERFSIHRPGLWYTALEEDKYDFPKTVHISAGSSVEQLNIDFNLQGIDMLEKWVLPLTIVDDPSYNYKSHPRKNYAKALLRVIPFNNYSGSYTSSAMKVYTYINGKPDTNARTANKRTGYVINDNTVFFYAGLISEDLDKEVREKYKINVHFNEDGTLHMEQGDPTNKMKFELIGTPTYSKTSVMDATRPYLERRYVQIMFEYDFEDFSYGGNGVDVIPIKYKVEGSMTLQRNINTQIPDEDQQIEW,glycan array binding signal (z-score),[1],0.285
same,glycan array binding signal (z-score),[2],-0.461
same,glycan array binding signal (z-score),[3],8.34
same,glycan array binding signal (z-score),[4],0.521
same,glycan array binding signal (z-score),[5],0.178
same,glycan array binding signal (z-score),[6],0.187
same,glycan array binding signal (z-score),Fuc(a1-4)GlcNAc,19.1
same,glycan array binding signal (z-score),[7],1.28
same,glycan array binding signal (z-score),Gal(a1-4)Gal(b1-4)GlcNAc,0.261
same,glycan array binding signal (z-score),Gal(a1-6)Glc,0.432
same,glycan array binding signal (z-score),Gal(b1-2)Gal,0.055
same,glycan array binding signal (z-score),Gal(b1-3)GlcNAc,0.061
same,glycan array binding signal (z-score),[8],0.217
same,glycan array binding signal (z-score),Gal(b1-3)GlcNAc(b1-2)Man,2.76
same,glycan array binding signal (z-score),[9],-0.437
same,glycan array binding signal (z-score),[10],0.029
same,glycan array binding signal (z-score),[11],-0.304
same,glycan array binding signal (z-score),[12],2.77
same,glycan array binding signal (z-score),[13],0.968
same,glycan array binding signal (z-score),Gal3S(b1-3)GalNAc,0.97
same,glycan array binding signal (z-score),Gal3S(b1-4)Glc,0.257
same,glycan array binding signal (z-score),Gal3S4S(b1-4)GlcNAc,0.201
same,glycan array binding signal (z-score),GalNAc(a1-3)GalNAc,1.35
same,glycan array binding signal (z-score),GalNAc(b1-4)GlcNAc,1.18
same,glycan array binding signal (z-score),[14],1.54
same,glycan array binding signal (z-score),GlcA(b1-3)GlcNAc,-0.486
same,glycan array binding signal (z-score),[15],0.185
same,glycan array binding signal (z-score),[16],-0.474
same,glycan array binding signal (z-score),[17],1.11
same,glycan array binding signal (z-score),[18],-0.391
same,glycan array binding signal (z-score),[19],0.083
same,glycan array binding signal (z-score),[20],0.148
same,glycan array binding signal (z-score),GlcNAc(b1-3)Man,-0.188
same,glycan array binding signal (z-score),[21],-0.452
same,glycan array binding signal (z-score),[22],-0.468
same,glycan array binding signal (z-score),[23],1.94
same,glycan array binding signal (z-score),Neu5Ac(a2-3)Gal(b1-4)Glc,0.997
same,glycan array binding signal (z-score),[24],0.117
same,glycan array binding signal (z-score),[25],-0.51
same,glycan array binding signal (z-score),[26],1.76
same,glycan array binding signal (z-score),Neu5Ac(a2-3)GalNAc,0.234
same,glycan array binding signal (z-score),Neu5Ac(a2-6)GalNAc,-0.36
same,glycan array binding signal (z-score),[27],-0.083
same,glycan array binding signal (z-score),[28],-0.21
same,glycan array binding signal (z-score),[29],-0.412
